Sampled rows, rich in hits. Any-hit rate of the full collection: about 2.3%.
Bcl-xL primary – inhibitors of human Bcl-xL, primary screen, biochemical, fluorescence polarization, HTS; Bcl-2-like protein 1 (Homo sapiens), Q07817; GST-Bcl-xL / FITC-Bim BH3 peptide fluorescence polarization; inhibition, % at 10.9 µM; 320,000 tested, 0.7% active; AID 2129, 2009;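 active = inhibition above the mean of all tested compounds plus 3 SD, cutoff set per campaign, cut at about 30% in these data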;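 also: 0% = DMSO wells and 100% = unlabeled Bim-BH3 peptide competitor; inhibitors lower millipolarization by displacing the labeled peptide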
Target sequence (Q07817 whole entry, looked up): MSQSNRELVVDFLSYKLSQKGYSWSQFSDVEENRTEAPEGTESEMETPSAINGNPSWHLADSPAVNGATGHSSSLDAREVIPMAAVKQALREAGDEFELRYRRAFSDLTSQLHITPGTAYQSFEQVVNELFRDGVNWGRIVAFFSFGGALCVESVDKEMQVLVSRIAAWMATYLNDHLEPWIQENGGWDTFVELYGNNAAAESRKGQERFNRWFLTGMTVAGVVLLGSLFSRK
GLD-1 TGE inh – GLD-1/TGE RNA complex disruptors, primary screen, biochemical, fluorescence polarization | Female germline-specific tumor suppressor gld-1 (Caenorhabditis elegans), Q17339 | purified GLD-1 + fluorescein TGE RNA | inhibition, % at 5.96 µM | 320,000 tested, 0.44% active | AID 2280, 2010;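 active = percent inhibition above a per-plate cutoff, the plate mean of test compounds plus 3 SD, cut at about 30% in these data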;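 also: 0% = DMSO wells with GLD-1 and probe and 100% = wells lacking GLD-1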
Target sequence (Q17339 whole entry, looked up): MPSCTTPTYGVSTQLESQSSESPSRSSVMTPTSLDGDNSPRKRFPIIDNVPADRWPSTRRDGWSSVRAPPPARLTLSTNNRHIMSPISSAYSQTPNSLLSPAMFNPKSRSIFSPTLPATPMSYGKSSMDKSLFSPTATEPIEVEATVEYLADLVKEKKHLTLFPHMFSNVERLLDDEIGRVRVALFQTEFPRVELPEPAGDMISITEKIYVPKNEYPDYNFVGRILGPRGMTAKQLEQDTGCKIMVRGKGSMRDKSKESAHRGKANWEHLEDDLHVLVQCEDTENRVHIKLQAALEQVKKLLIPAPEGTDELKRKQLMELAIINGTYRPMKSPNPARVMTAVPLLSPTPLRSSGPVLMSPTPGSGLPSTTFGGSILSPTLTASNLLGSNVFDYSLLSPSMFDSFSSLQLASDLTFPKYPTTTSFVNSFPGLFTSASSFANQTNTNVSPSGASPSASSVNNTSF
Mcl-1 Bim block – inhibitors of Bim peptide binding to Mcl-1, primary screen, biochemical, bead-based flow cytometry, multiplex | Induced myeloid leukemia cell differentiation protein Mcl-1 (Homo sapiens), Q07820 | Bim peptide-Mcl-1 binding | inhibition, % at 10 µM | 190,000 tested, 0.1% active; in the data active = inhibition above about 40%;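 also: 0% = no compound tracer wells and 100% = peptide blocker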
Mcl1 Noxa PPI – Mcl-1/Noxa binding inhibitors, primary screen, biochemical, TR-FRET, 1536-well; Induced myeloid leukemia cell differentiation protein Mcl-1 (Homo sapiens), Q07820; TR-FRET Mcl-1/Noxa peptide binding, 2 h; inhibition, % at 21.7 µM; 220,000 tested, 1.5% active; AID 1022, 2008;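 active = compounds that cut the protein-peptide binding signal by more than 50% relative to plate controls in a single-dose test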;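 also: His-tagged Mcl-1 with rhodamine Noxa BH3 peptide and terbium anti-His antibody; 0% = Mcl-1 plus Noxa peptide wells and 100% = peptide-only wells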
Mcl1-Bid inh – Mcl-1/Bid binding inhibitors, primary screen, biochemical, TR-FRET, 1536-well. Induced myeloid leukemia cell differentiation protein Mcl-1 (Homo sapiens), Q07820. TR-FRET Mcl-1/Bid-Dy647 peptide binding. inhibition, % at 21.7 µM. 220,000 tested, 0.97% active. AID 1021, 2008;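 active = compounds that cut the binding signal by more than half at the single screening dose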;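 also: His-tagged Mcl-1 with europium anti-His antibody binding Bid BH3 peptide; 0% = Mcl-1 plus peptide wells and 100% = peptide-only wells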
MCL1 BIM primary – inhibitors of MCL1 binding to BIM-BH3, primary screen, biochemical, fluorescence polarization; Induced myeloid leukemia cell differentiation protein Mcl-1 (Homo sapiens), Q07820; GST-MCL1 / FITC-Bim-BH3 fluorescence polarization; inhibition, % at 10.9 µM; AID 2057, 2009; 320,000 tested, 0.68% active;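 active = inhibition above the mean inhibition of all tested compounds plus 3 SD, set per campaign, cut at about 40% in these data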;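 also: 0% = DMSO wells and 100% = unlabeled Bim-BH3 peptide control; higher means more loss of mP so more displacement of Bim peptide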
GLD-1 TGE cf – GLD-1/TGE RNA binding inhibitors, retest, confirmation, biochemical, fluorescence polarization, triplicate | GLD-1/FL-TGE RNA fluorescence polarization | inhibition, % at 5.96 µM | 550 tested, 10% active | shares compounds with GLD-1 TGE inh;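 active = average inhibition across triplicates above the hit cutoff set in the primary screen, cut at about 32% in these data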;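 also: 0% = GLD-1 with RNA probe and DMSO and 100% = wells lacking GLD-1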
Numbers without * were called inactive; . = no result shown.

SMILES	Bcl-xL primary	GLD-1 TGE inh	Mcl-1 Bim block	Mcl1 Noxa PPI	Mcl1-Bid inh	MCL1 BIM primary	GLD-1 TGE cf
Cc1cnc(C(=O)Nc2ccccc2-c2ccc(C)o2)cn1	36.4*	42.5*	-6.0	-0.5	-23.0	38.2	2.4
N#Cc1ccccc1OCC(=O)Nc1ccccc1C(=O)NC1CC1	3.2	7.1	.	.	.	-3.5	.
CCN(CC)CCNC(C(=O)Nc1cc(C(F)(F)F)ccc1Cl)c1ccccc1 (stereo not drawn)	-6.3	35.2*	-3.0	22.9	-50.9	-20.9	-0.5
CC(=O)Nc1ccc(/C=N/NC(=O)CNC(=O)c2ccccc2)cc1	3.5	-3.3	-3.0	9.7	-5.9	-3.2	.
COc1cccc(C(=O)NN2CC(O)=C(c3nc4ccccc4s3)C2=N)c1	-0.3	30.8*	1.0	13.2	-21.1	0.8	-6.5
Oc1ccc(/C=N/Nc2cc(N3CCCC3)nc(N3CCCC3)n2)cc1	17.2	39.1*	0.0	15.1	-54.9	23.7	37.5*
CC(C)/C=C/C(=O)N1CCC(N2CCC(C(=O)NCc3ccccn3)CC2)CC1	28.0	34.9*	.	.	.	26.0	7.8
Cc1nn2c(NCCCN(C)C)c3c(nc2c1-c1ccccc1)CCC3	0.0	30.7*	-5.0	3.2	-8.9	1.9	3.8
O=C(CC1N=C2c3ccccc3N=C(SCc3ccc(Cl)cc3)N2C1=O)NCc1ccco1 (stereo not drawn)	23.6	39.5*	1.0	21.3	3.4	29.6	16.0
CC(C)c1ccc(-n2nnnc2SCC(=O)NC2CC2)cc1	1.0	0.3	.	.	.	0.9	.
O=C(CN1CCCCCCC1)Nc1cc(Cl)cc(Cl)c1	2.6	32.8*	-1.0	-9.6	-20.4	3.0	2.7
CCCCC(=O)Nc1ncc(S(=O)(=O)c2ccc([N+](=O)[O-])cc2)s1	0.4	-4.5	.	.	.	-6.1	.
CCn1c(O)c(N=NC(=O)C(O)c2ccccc2)c2ccccc21 (stereo not drawn)	5.6	1.5	.	-0.6	-58.2	7.2	.
O=C(O)c1cccc(-n2cccc2C=C2C(=O)c3ccccc3C2=O)c1	11.2	-10.5	27.0	26.2	-113.2	7.4	.
C#CCOc1ccc(/C=C2/C(=O)NN(c3ccc(F)cc3)C2=O)cc1OC	9.3	4.3	.	.	.	7.5	.
Nc1c2c(nc3ccc(Br)cc13)N(c1ccccc1)CC2	-1.4	3.0	3.0	24.9	9.2	-5.8	.
Cc1cc(C)nc(SCc2ccc(C(=O)N/N=C3\CCCC(=O)C3)cc2)n1	7.7	43.2*	3.0	-6.7	-40.6	13.9	-9.1
O=c1[nH]c2cc3ccccc3cc2nc1C(F)(F)F	13.9	57.9*	0.0	3.0	-3.3	14.1	59.6*
CO/N=C\Cc1oc(=O)c(NC(=O)c2ccccc2)cc1C(=O)OC	36.0*	36.6*	-1.0	11.8	-87.3	34.4	-10.1
CCOC(=O)C1=C(O)c2ccccc2C(=O)/C1=C\c1ccc(CC)cc1	24.1	37.7*	0.0	84.6*	51.9*	31.0	-3.3
CC(C)C(C(=O)Nc1ccc2c(c1)OCCOCCOCCOCCO2)N1C(=O)c2ccccc2C1=O (stereo not drawn)	6.5	-0.3	0.0	28.6	-6.0	-4.2	.
CSc1ccc(CN(C)CC(=O)NC(C)c2ccccc2)cc1 (stereo not drawn)	-0.7	53.5*	1.0	2.5	-5.0	-5.3	-2.5
CCCCC1=CC2=C(c3ccco3)C(=O)C(C)(OC(=O)c3ccc(OC)cc3)C(=O)C2=CN1c1ccc(OC)cc1 (stereo not drawn)	30.2*	32.5*	.	20.3	-106.8	31.9	4.0
CC(C)c1ccc(C(C(=O)NC2CCCCC2)N(C(=O)c2csnn2)C2CC2)cc1 (stereo not drawn)	5.8	-0.6	.	.	.	9.6	.
OCCC1CN(Cc2cc(F)ccc2-n2cccn2)CCN1C1CCCC1 (stereo not drawn)	3.1	5.2	.	-17.6	-23.6	5.0	.
SMILES	Bcl-xL primary	GLD-1 TGE inh	Mcl-1 Bim block	Mcl1 Noxa PPI	Mcl1-Bid inh	MCL1 BIM primary	GLD-1 TGE cf
COc1ccc(NC(=O)Cc2ccccc2)cn1	37.5*	36.0*	1.0	10.8	-33.4	40.4*	35.5*
CC(=O)Nc1cccc(C(=O)NC2CCCc3c2cnn3-c2cc(C)cc(C)c2)c1 (stereo not drawn)	-5.8	57.7*	.	.	.	-5.2	1.2
c1ccc(-c2cn3nc(-c4ccccc4)cnc3n2)cc1	2.8	3.3	-4.0	9.1	5.5	4.2	.
COc1ccc(OC)c(C(=O)N(C)C2CCCN(Cc3ccccc3F)C2)c1 (stereo not drawn)	7.2	39.2*	.	.	.	15.8	1.2
CCn1c(SCC(=O)Nc2nc3ccccc3s2)nc2c(c1=O)SC(C)C2 (stereo not drawn)	1.3	-0.6	-5.0	9.8	7.8	-1.8	.
N/C(=N\OC(=O)COc1ccc(Cl)cc1Cl)c1ccncc1	.	.	0.0	9.7	-6.3	.	.
O=C(CN(C1CCCCC1)C1CCCCC1)N1CCc2ccccc2C1	6.0	39.2*	1.0	17.6	21.2	-0.9	-0.4
CN(C)/C=C1\SC(=S)N(c2ccc(F)cc2)C1=O	8.0	2.4	.	15.9	-35.1	9.7	.
NS(=O)(=O)c1ccc2c(c1)C1C=CCC1C(C1CC=CCC1)N2 (stereo not drawn)	46.0*	33.9*	1.0	21.9	-29.1	43.7*	8.7
Cc1cc(C(=O)NNC(=O)[C@H](C)NC(=O)c2ccc(Br)cc2)c(C)o1	.	6.5	.	.	.	.	.
CCOc1ccc2[nH]c(=O)c(CN(Cc3cccs3)Cc3nnnn3C(C)(C)CC)cc2c1	6.9	109.3*	0.0	-2.1	9.0	3.7	-4.5
CS(=O)(=O)N(CCC(=O)O)Cc1ccccc1	4.6	37.0*	-2.0	-5.0	-1.9	5.0	-3.2
O=C(Cc1ccc(-c2ccccc2)cc1)Nc1ncccc1O	25.0	30.8*	.	.	.	28.6	-0.1
C/C=C/c1ccc(OCCCNC2CCCC2)c(OC)c1	3.7	-1.0	0.0	9.3	31.0	9.8	.
COc1ccc(NC(=O)C(c2ccc(Cl)cc2)C(C)C)cn1 (stereo not drawn)	35.7*	36.4*	.	.	.	26.4	29.5

Screens deposited in PubChem by several laboratories.
